Assay results: paper PMC4336329 (PLoS ONE, 2015)
Out of some 310,000 compounds screened, about 14,000 (4.5%) showed an effect of 50% or more. Effects have a minus sign here. Many of the other results were omitted from the sample, so strong results are more common in it than they were.

The compounds below were run against human ether-à-go-go-related gene (hERG) potassium channel (human, UniProt Q12809) (assay: primary screen, population patch clamp on CHO cells stably expressing hERG; higher = less effect of the substance).
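Also: peak tail current of the secondary pulse compared with the same well before compound.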

Sequence of human ether-à-go-go-related gene (hERG) potassium channel (Q12809 whole entry, looked up): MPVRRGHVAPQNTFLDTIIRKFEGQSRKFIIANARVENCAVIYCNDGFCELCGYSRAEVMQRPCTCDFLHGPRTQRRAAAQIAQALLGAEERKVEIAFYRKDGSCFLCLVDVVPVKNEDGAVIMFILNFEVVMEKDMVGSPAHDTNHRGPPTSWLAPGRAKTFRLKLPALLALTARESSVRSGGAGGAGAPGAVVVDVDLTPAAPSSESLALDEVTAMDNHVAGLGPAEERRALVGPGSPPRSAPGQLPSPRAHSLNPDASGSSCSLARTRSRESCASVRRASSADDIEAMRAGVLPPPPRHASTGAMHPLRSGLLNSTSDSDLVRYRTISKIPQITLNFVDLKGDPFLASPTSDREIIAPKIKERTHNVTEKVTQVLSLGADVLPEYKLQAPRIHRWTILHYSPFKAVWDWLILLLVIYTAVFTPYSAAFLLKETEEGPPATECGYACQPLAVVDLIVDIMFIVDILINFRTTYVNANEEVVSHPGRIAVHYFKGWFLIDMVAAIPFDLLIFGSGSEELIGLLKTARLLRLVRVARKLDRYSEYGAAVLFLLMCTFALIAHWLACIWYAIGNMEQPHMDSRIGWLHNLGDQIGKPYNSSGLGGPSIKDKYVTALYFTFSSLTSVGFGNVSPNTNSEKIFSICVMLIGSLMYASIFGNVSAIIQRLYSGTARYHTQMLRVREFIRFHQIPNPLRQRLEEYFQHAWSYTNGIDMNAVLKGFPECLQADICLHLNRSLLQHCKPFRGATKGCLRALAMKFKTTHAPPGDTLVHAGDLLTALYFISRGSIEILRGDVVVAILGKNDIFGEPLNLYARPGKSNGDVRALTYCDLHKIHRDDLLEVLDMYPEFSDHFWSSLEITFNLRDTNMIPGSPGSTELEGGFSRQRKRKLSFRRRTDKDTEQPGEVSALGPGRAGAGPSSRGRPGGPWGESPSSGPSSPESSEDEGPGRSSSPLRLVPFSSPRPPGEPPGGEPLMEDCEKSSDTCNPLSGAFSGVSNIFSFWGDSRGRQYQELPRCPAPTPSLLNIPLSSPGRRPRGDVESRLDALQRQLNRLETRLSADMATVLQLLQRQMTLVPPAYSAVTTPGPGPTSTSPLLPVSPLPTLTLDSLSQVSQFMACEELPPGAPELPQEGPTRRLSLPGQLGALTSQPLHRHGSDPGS

| Structure (SMILES) | hERG current change (%, negative = inhibition) at 10uM [%] |
| --- | --- |
| C=CCn1c(O)c(C=NC2CCN(Cc3ccccc3)CC2)c(=O)[nH]c1=O | -33.5 |
| Cc1cccc2cc(COC(=O)c3ccccc3)c(=O)[nH]c12 | -0.867 |
| CCN(CC(=O)NCc1cccs1)C(=O)CCCOc1ccccc1 | -35.2 |
| Cc1ccc(C)c(N2CCN(C(=O)Nc3ccc4c(c3)N(C)C(=O)CS4)CC2)c1 | -21.8 |
| COc1ccc(OC)c(NS(=O)(=O)c2ccc(Br)s2)c1 | -12.4 |
| O=C1N(c2ccc(Cl)cc2)C(c2ccc(Cl)cc2)N2CCCN12 (centres unmarked) | -16.7 |
| CC(=O)Nc1cc(C(=O)N2CCCC2)ccc1Sc1ccc(C)cc1 | -30.5 |
| Cc1ccc2nc(SCC(=O)Nc3ccc(C(N)=O)cc3)[nH]c2c1 | 3.74 |
| O=C(COc1ccccc1)Nc1ccc(Cl)cc1C(=O)c1ccccc1 | 6.83 |
| CCn1c(SCc2nc3ccccc3s2)nnc1-c1cccs1 | -60 |
| O=C(NC1CCCC1)C(c1ccncc1)N(CCCN1CCOCC1)C(=O)c1ccc(-c2ccccc2)[nH]1 (centres unmarked) | -61.1 |
| CCOC(=O)C1CCCN(C(=O)c2ccc(CS(=O)(=O)c3ccc(C)cc3)o2)C1 (centres unmarked) | -20.4 |
| COc1ccc(CN(CCCN2CCOCC2)C(=O)Nc2cccc(Cl)c2)cc1OC | -39.3 |
| CCN1C(=O)C(=Cc2c(C)n(CC(=O)NCC3CCCO3)c3ccccc23)C(=O)N(CC)C1=S (centres unmarked) | 27.5 |
| COc1ccc(OC)c(NC(=O)C2CCCN(S(=O)(=O)c3ccc(-n4cnnn4)cc3)C2)c1 (centres unmarked) | -12.5 |
| COc1ccc(S(=O)(=O)N2N=C(c3ccc(NS(C)(=O)=O)cc3)CC2c2ccco2)cc1 (centres unmarked) | -74.2 |
| c1ccc(CCc2nn3c(C4COc5ccccc5O4)nnc3s2)cc1 (centres unmarked) | -1.79 |
| COc1ccc(/C(O)=C2/C(=O)C(=O)N(CCN(C)C)C2c2ccc(F)cc2)cc1Cl (centres unmarked) | 13.8 |
| CN(Cc1ccccc1)C(=O)c1oc(=O)c2ccccc2c1-c1ccccc1 | -13.1 |
| Cn1c(N2CCOCC2)c(C#N)c2ccccc21 | -3.19 |
| CC(C)CNC(=O)c1ccccc1SCC(=O)NC12CC3CC(CC(C3)C1)C2 | -5.62 |
| CCOC(=O)c1cnc2ccc(OCC)cc2c1NCc1cccnc1.Cl | -77.4 |
| CCc1ccccc1NC(=S)N(Cc1cccnc1)Cc1ccco1 | -18.8 |
| CCCC(=O)Nc1ccc(C(=O)NNC(=O)c2cccs2)cc1 | 12.2 |

| Structure (SMILES) | hERG current change (%, negative = inhibition) at 10uM [%] |
| --- | --- |
| COC(=O)c1ccc(-c2noc(CN(C)CC3CCCCO3)n2)cc1 (centres unmarked) | 11.3 |
| Cn1ncc(Cl)c1C(=O)NNC(=O)Nc1cccc2ccccc12 | 7.09 |
| Cn1c(=O)c2c(nc(SCc3cccnc3)n2Cc2ccc(F)cc2)n(C)c1=O | -30.7 |
| CC(C)CN1CCN(CCCc2ccccc2)C(CCO)C1 (centres unmarked) | -35.5 |
| COc1ccccc1CNC(=O)c1cccs1 | 3.82 |
| CCOc1cc2[nH]c(=S)n(CCCN3CCOCC3)c(=O)c2cc1OCC | -18.5 |
| CCOC(=O)c1c(CSc2ccccc2)n(C)c2cc(Br)c(OCC(O)CNC(CO)(CO)CO)cc12 (centres unmarked) | 2.71 |
| Cc1ccc(NC(=O)CCSc2nnc3ccccn23)cc1 | 2.6 |
| Cc1ccc(C)c(NC(=O)C2CCC(C)(C(=O)O)C2(C)C)c1 (centres unmarked) | -18.4 |
| COCCN(C(=O)COC(=O)c1nc(Cl)ccc1Cl)c1c(N)n(Cc2ccccc2)c(=O)[nH]c1=O | 20.3 |
| CC1=CCC(C(=O)O)C(C(=O)Nc2ccc(-c3nc4ccc(C)cc4s3)cc2)C1 (centres unmarked) | 7.8 |
| CCc1cccc(NC(=O)COC(=O)c2cc([N+](=O)[O-])ccc2N2CCOCC2)c1 | -7.99 |
| CCc1c(C#N)sc(C(N)=O)c1CC | 13.3 |
| C=CCOC(=O)C1=C[C@H](c2ccc(Br)cc2)[C@@H](CCCO)[C@H](OCC)O1 | -55.3 |
| O=C1Nc2cc(C(=O)NCCCN3CCCC3)ccc2S/C1=C\c1ccccc1 | -51.4 |
| CCN1C(=O)c2ccccc2Sc2ccc(C(=O)NCCCN3CCOCC3)cc21 | -17.8 |
| CCOC(=O)C1CCN(c2cc3c(cc2NC(=O)c2ccccc2Cl)n(C)c(=O)n3C)CC1 | -48.8 |
| CCN1CCN(C(=O)CN(c2cc(OC)ccc2OC)S(C)(=O)=O)CC1 | 16.2 |
| COc1ccc(-n2c(C)c3c(OC)cccc(=O)c3c2C)cc1 | -60.2 |
| CCC(C)c1ccccc1OCCCN(C)Cc1ccccc1 (centres unmarked) | -27 |
| CCCCNC(=O)c1cn(CC)c2cc(N3CCN(C(=O)c4ccco4)CC3)c(F)cc2c1=O | -33.8 |
| COC(=O)CCC(=O)NC(=S)Nc1cc(Cl)ccc1Cl | 10.5 |
| COC(=O)c1cc(C)sc1NC(=O)CN1CCN(C(=O)C2CCCO2)CC1 (centres unmarked) | -34.7 |
